Experiments:
Assay in all cases: PBM binding z-score (relative to random genomic background probes); higher = stronger binding; sequences stand for … in GC…GCGATTGACAGCGTAGAATGAAGG
[1] = system: FXR:RXRa (NR concentration 270 nM, RXRa partner concentration 90 nM)
Summary of the method: (§1)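 Binding z-scores were set against random background probes. The data came from custom Agilent 4×180K protein-binding microarrays carrying double-stranded probes with 34-nt variable regions, incubated 1 h with ligand-free nuclear receptor dimers. Partner-specific antibodies detected binding, and scanned fluorescence was regression-normalized.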

[2] = system: LXRa:RXRa (NR concentration 270 nM, RXRa partner concentration 90 nM)
Summary of the method: as §1

[3] = system: LXRa homodimer (NR concentration 270 nM)
Summary of the method: as §1

[4] = system: LXRb:RXRa (NR concentration 270 nM, RXRa partner concentration 90 nM)
Summary of the method: as §1

[5] = system: LXRb homodimer (NR concentration 270 nM)
Summary of the method: as §1

[6] = system: PPARa:RXRa (NR concentration 270 nM, RXRa partner concentration 90 nM)
Summary of the method: as §1

[7] = system: PPARg:RXRa (NR concentration 180 nM, RXRa partner concentration 90 nM)
Summary of the method: as §1

[8] = system: PPARg:RXRa 270nM:90nM, anti-RXR (NR concentration 270 nM, RXRa partner concentration 90 nM)
Summary of the method: as §1

[9] = system: PPARg:RXRa 30nM:10nM, anti-RXR (NR concentration 30 nM, RXRa partner concentration 10 nM)
Summary of the method: as §1

[10] = system: PPARg:RXRa 90nM:30nM, anti-RXR (NR concentration 90 nM, RXRa partner concentration 30 nM)
Summary of the method: as §1

[11] = system: PPARg:RXRa DBDmut IVT, anti-RXR (DBD mutation: RXRa K156A/R161A, NR concentration 270 nM, RXRa partner concentration 90 nM)
Summary of the method: as §1

[12] = system: PPARg:RXRa IVT, anti-PPARg (NR concentration 270 nM, RXRa partner concentration 90 nM)
Summary of the method: as §1

[13] = system: PPARg DBDmut:RXRa IVT, anti-PPARg (DBD mutation: PPARg1 K132A/R137A, NR concentration 270 nM, RXRa partner concentration 90 nM)
Summary of the method: as §1

[14] = system: PPARg DBDmut IVT, anti-PPARg (DBD mutation: PPARg1 K132A/R137A, NR concentration 270 nM)
Summary of the method: as §1

[15] = system: PPARg homodimer (NR concentration 180 nM)
Summary of the method: as §1

[16] = system: PXR:RXRa (NR concentration 270 nM, RXRa partner concentration 90 nM)
Summary of the method: as §1

[17] = system: PXR homodimer (NR concentration 270 nM)
Summary of the method: as §1

[18] = system: RARa:RXR (NR concentration 270 nM, RXRa partner concentration 90 nM)
Summary of the method: as §1

[19] = system: RARa homodimer (NR concentration 270 nM)
Summary of the method: as §1

[20] = system: RARb:RXRa (NR concentration 270 nM, RXRa partner concentration 90 nM)
Summary of the method: as §1

Sequence: TCTAGTTGGTCCCGGAGGTCACACACGACGGGTA
- PBM binding z-score [1]: 2.88
- PBM binding z-score [2]: 2.9
- PBM binding z-score [3]: 2.37
- PBM binding z-score [4]: 3.18
- PBM binding z-score [5]: 0.951
- PBM binding z-score [6]: 3.55
- PBM binding z-score [7]: 1.68
- PBM binding z-score [8]: 2.9
- PBM binding z-score [9]: 3.06
- PBM binding z-score [10]: 3.11
- PBM binding z-score [11]: 1.7
- PBM binding z-score [12]: 1.82
- PBM binding z-score [13]: 0.461
- PBM binding z-score [14]: 1
- PBM binding z-score [15]: 2.76
- PBM binding z-score [16]: 4.18
- PBM binding z-score [17]: 1.4
- PBM binding z-score [18]: 4.64
- PBM binding z-score [19]: 1.21
- PBM binding z-score [20]: 3.41

Sequence: TCATATAGGTCAAGGTGAAAGTCGAACGATATGA
- PBM binding z-score [1]: 6.5
- PBM binding z-score [2]: 4.65
- PBM binding z-score [3]: 0.783
- PBM binding z-score [4]: 3.73
- PBM binding z-score [5]: 0.775
- PBM binding z-score [6]: 6.15
- PBM binding z-score [7]: 8.55
- PBM binding z-score [8]: 7.65
- PBM binding z-score [9]: 6.25
- PBM binding z-score [10]: 7.63
- PBM binding z-score [11]: 6.82
- PBM binding z-score [12]: 7.8
- PBM binding z-score [13]: 3.34
- PBM binding z-score [14]: 3.56
- PBM binding z-score [15]: 2.98
- PBM binding z-score [16]: 3.06
- PBM binding z-score [17]: 0.0786
- PBM binding z-score [18]: 3.99
- PBM binding z-score [19]: 0.732
- PBM binding z-score [20]: 4.84

Sequence: AGAACGAGGGCACGCTGGGTTGATAGCAGAGTAG
- PBM binding z-score [1]: 1.04
- PBM binding z-score [2]: 0.969
- PBM binding z-score [3]: -0.399
- PBM binding z-score [4]: 0.12
- PBM binding z-score [5]: -0.802
- PBM binding z-score [6]: 2.11
- PBM binding z-score [7]: 2.01
- PBM binding z-score [8]: 1.91
- PBM binding z-score [9]: 0.228
- PBM binding z-score [10]: 1.15
- PBM binding z-score [11]: 3.63
- PBM binding z-score [12]: 3.69
- PBM binding z-score [13]: 1.12
- PBM binding z-score [14]: 0.143
- PBM binding z-score [15]: 0.498
- PBM binding z-score [16]: 1.25
- PBM binding z-score [17]: 0.183
- PBM binding z-score [18]: 1.17
- PBM binding z-score [19]: 0.372
- PBM binding z-score [20]: 2.41

Sequence: ATATGTTGGTTAAGGGTCATTCAGGTTGGTTCGC
- PBM binding z-score [1]: 4.33
- PBM binding z-score [2]: 4.39
- PBM binding z-score [3]: 2.88
- PBM binding z-score [4]: 4.31
- PBM binding z-score [5]: 1.83
- PBM binding z-score [6]: 4.83
- PBM binding z-score [7]: 6.96
- PBM binding z-score [8]: 7.58
- PBM binding z-score [9]: 6.29
- PBM binding z-score [10]: 7.73
- PBM binding z-score [11]: 1.61
- PBM binding z-score [12]: 3.8
- PBM binding z-score [13]: 1.51
- PBM binding z-score [14]: 1.87
- PBM binding z-score [15]: 4.23
- PBM binding z-score [16]: 5.21
- PBM binding z-score [17]: 3.35
- PBM binding z-score [18]: 4.73
- PBM binding z-score [19]: 3.39
- PBM binding z-score [20]: 3.39

Sequence: CCTCCTAGGTCATGGTCAGCTAATCTACAGTATG
- PBM binding z-score [1]: 3.85
- PBM binding z-score [2]: 2.79
- PBM binding z-score [3]: 0.804
- PBM binding z-score [4]: 2.24
- PBM binding z-score [5]: 0.0954
- PBM binding z-score [6]: 3.8
- PBM binding z-score [7]: 2.72
- PBM binding z-score [8]: 2.89
- PBM binding z-score [9]: 0.958
- PBM binding z-score [10]: 2.09
- PBM binding z-score [11]: 3.36
- PBM binding z-score [12]: 3.76
- PBM binding z-score [13]: 0.488
- PBM binding z-score [14]: 0.0352
- PBM binding z-score [15]: 1.57
- PBM binding z-score [16]: 1.77
- PBM binding z-score [17]: 0.241
- PBM binding z-score [18]: 2.36
- PBM binding z-score [19]: 1.05
- PBM binding z-score [20]: 4.02

Sequence: CAAACTATGTCACAGAGGTCAAAGTCCGTGCGTA
- PBM binding z-score [1]: 5.6
- PBM binding z-score [2]: 5.73
- PBM binding z-score [3]: 5.85
- PBM binding z-score [4]: 5.11
- PBM binding z-score [5]: 2.14
- PBM binding z-score [6]: 5.51
- PBM binding z-score [7]: 6.2
- PBM binding z-score [8]: 6.01
- PBM binding z-score [9]: 3.36
- PBM binding z-score [10]: 5.69
- PBM binding z-score [11]: 5.08
- PBM binding z-score [12]: 5.55
- PBM binding z-score [13]: 0.905
- PBM binding z-score [14]: 0.872
- PBM binding z-score [15]: 3.02
- PBM binding z-score [16]: 5.88
- PBM binding z-score [17]: 3.31
- PBM binding z-score [18]: 5.97
- PBM binding z-score [19]: 1.58
- PBM binding z-score [20]: 4.19

Sequence: GCTGCTAGGTCAACTCATGGTCAGCTAAAGCTCG
- PBM binding z-score [1]: 4.3
- PBM binding z-score [2]: 2.9
- PBM binding z-score [3]: 0.227
- PBM binding z-score [4]: 2.29
- PBM binding z-score [5]: 0.577
- PBM binding z-score [6]: 3.73
- PBM binding z-score [7]: 2.73
- PBM binding z-score [8]: 3.12
- PBM binding z-score [9]: 0.277
- PBM binding z-score [10]: 1.79
- PBM binding z-score [11]: 4.52
- PBM binding z-score [12]: 4.36
- PBM binding z-score [13]: -0.224
- PBM binding z-score [14]: 0.163
- PBM binding z-score [15]: 1.2
- PBM binding z-score [16]: 1.83
- PBM binding z-score [17]: -0.544
- PBM binding z-score [18]: 2.76
- PBM binding z-score [19]: 0.409
- PBM binding z-score [20]: 4.46

Sequence: TCTATTAGTTGTAGGGCAACCGACGAGTCCGTTT
- PBM binding z-score [1]: 0.532
- PBM binding z-score [2]: 0.422
- PBM binding z-score [3]: 0.481
- PBM binding z-score [4]: 0.268
- PBM binding z-score [5]: 0.355
- PBM binding z-score [6]: 1.1
- PBM binding z-score [7]: 0.164
- PBM binding z-score [8]: 1.78
- PBM binding z-score [9]: 3.28
- PBM binding z-score [10]: 2.49
- PBM binding z-score [11]: 3.04
- PBM binding z-score [12]: 2.66
- PBM binding z-score [13]: 0.777
- PBM binding z-score [14]: 1.16
- PBM binding z-score [15]: 0.517
- PBM binding z-score [16]: 0.457
- PBM binding z-score [17]: 0.613
- PBM binding z-score [18]: 0.212
- PBM binding z-score [19]: 0.401
- PBM binding z-score [20]: 0.601

Reference: the supplement of paper PMC6555819
